Experimental data from PubChem BioAssay (NCATS).
“And” between values parts separate entries of the source, which are not always exact repeats. Identical values can stand only once. Inconclusive results are not listed. Values without a mark were called inactive. The source made the active and inactive calls. Unless noted, calls come from the whole dose curve; as a rule, active = well fitted curve in the direction sought with a large enough effect; inconclusive = small, poorly fitted or top-dose-only effect, or another doubt; inactive = no such curve, though single readings can be large; an effect the other way counts as inactive or inconclusive.

What was measured:
[1] = qHTS assay for small molecule activators of the p53 signaling pathway (AID 651743; active = well fitted activation curve with a large enough effect in the signal ratio, not every such curve was filed as active; the % refers to the signal ratio; note: % of control where 0% means no effect); conditions: HCT-116 p53RE-bla, beta-lactamase FRET ratio, 16 h; hits give high values
Method in brief: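 Reporter: beta-lactamase driven by p53 response elements, stably integrated in HCT-116 cells. Cells seeded at 4,000/well, 5 h preincubation, compound (DMSO) 16 h at 37 C; B/G FRET substrate 2 h RT; fluorescence intensity read.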

[2] = qHTS assay for small molecule disruptors of the mitochondrial membrane potential - 1 hr assay (AID 651754; calls by dose curve; note: potency is the fitted concentration of half-maximal effect; nearly all actives have a fitted effect of over 35% in size)
Method in brief: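 In this qHTS format, a 1 hr compound treatment of HepG2 cells precedes Mito-MPS staining, and membrane potential is judged from aggregate (red) against monomer (green) fluorescence intensity.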

[3] = qHTS assay for small molecule disruptors of the mitochondrial membrane potential - 5 hr assay (AID 651755; calls by dose curve; note: potency is the fitted concentration of half-maximal effect; nearly all actives have a fitted effect of over 40% in size); conditions: JC-1-type ratio dye
Method in brief: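 Read-out: ratiometric Mito-MPS fluorescence, green monomer (ex 490/em 535) vs red mitochondrial aggregate (ex 540/em 590). HepG2 cells treated 5 hr at 37C before 30 min dye loading.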

[4] = qHTS assay for environmental chemicals that activate the Aryl hydrocarbon Receptor (AhR) signaling pathway (AID 651777); conditions: 1A2-DRE human hepatoma cells, luciferase, 24 h; hits give high values; note: % of control where 0% means no effect; nearly all actives have a fitted effect of over 15% in size
Method in brief: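 Luminescence read-out: One-Glo added for 30 min at RT after 24 hr compound treatment (37 C, 5% CO2) of human hepatoma cells expressing a DRE/CYP1A2 promoter–luciferase reporter; increased signal indicates AhR activation.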

[5] = qHTS assay for small molecule agonists of the antioxidant response element (ARE) signaling pathway measured by Nrf2-dependant transcriptional activity - cell viability counter screen (AID 720653; active = well fitted curve in the direction sought with a large enough effect in the repeat runs; an effect the other way counts as inactive or inconclusive; note: % is set by controls: 0 for no effect and ±100 for the full control effect); conditions: ARE-bla HepG2 viability, CellTiter-Glo ATP luminescence, 16 h; max response: hits give low values
Method in brief: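 ARE-bla HepG2 cells treated with compounds for 16 h at 37C; this counter screen measures viability as intracellular ATP by CellTiter-Glo luminescence after 30 min at room temperature.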

[6] = qHTS assay for cell viability of HEK293 cells (AID 743288); conditions: ATP luminescence (CellTiter-Glo), 18 h; max response: hits give low values; note: % is set by controls: 0 for no effect and ±100 for the full control effect; nearly all actives have a fitted effect of over 50% in size
Method in brief: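 After 18 h compound exposure at 37 C, parental HEK293 cells (2,000/well) are lysed with CellTiter-Glo and luminescence is read following 30 min at room temperature.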

[7] = system: AS120; experiment: qHTS profiling for inhibitors of Plasmodium falciparum proliferation (AID 504749); note: potency is the fitted concentration of half-maximal effect; nearly all actives have a fitted effect of over 60% in size; conditions: P. falciparum in erythrocytes, SYBR Green DNA, 72 h; series mostly up to 28.7 µM
Method in brief: (§1)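 SYBR Green fluorescence (ex 485 nm, em 535 nm) reports parasite DNA after 72 h compound exposure of infected red cells at 0.3% parasitemia, 2.5% hematocrit; signal normalized to 0.29 uM artemisinin and vehicle wells.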

[8] = system: ATS189; experiment: as above; conditions: P. falciparum in erythrocytes, SYBR Green DNA, 72 h; series mostly up to 28.7 µM
Method in brief: as §1

[9] = system: CP191; experiment: as above; conditions: P. falciparum in erythrocytes, SYBR Green DNA, 72 h; series mostly up to 28.7 µM
Method in brief: as §1

[10] = system: CP192; experiment: as above; conditions: P. falciparum in erythrocytes, SYBR Green DNA, 72 h; series mostly up to 28.7 µM
Method in brief: as §1

[11] = system: CP203; experiment: as above; conditions: P. falciparum in erythrocytes, SYBR Green DNA, 72 h; series mostly up to 28.7 µM
Method in brief: as §1

[12] = system: CP247; experiment: as above; conditions: P. falciparum in erythrocytes, SYBR Green DNA, 72 h; series mostly up to 28.7 µM
Method in brief: as §1

[13] = system: CP291; experiment: as above; conditions: P. falciparum in erythrocytes, SYBR Green DNA, 72 h; series mostly up to 28.7 µM
Method in brief: as §1

[14] = system: DFO2036; experiment: as above; conditions: P. falciparum in erythrocytes, SYBR Green DNA, 72 h; series mostly up to 28.7 µM
Method in brief: as §1

[15] = system: DIV14; experiment: as above; conditions: P. falciparum in erythrocytes, SYBR Green DNA, 72 h; series mostly up to 28.7 µM
Method in brief: as §1

[16] = system: DIV17; experiment: as above; conditions: P. falciparum in erythrocytes, SYBR Green DNA, 72 h; series mostly up to 28.7 µM
Method in brief: as §1

[17] = system: GB4; experiment: as above; conditions: P. falciparum in erythrocytes, SYBR Green DNA, 72 h; series mostly up to 28.7 µM
Method in brief: as §1

[18] = system: PC49; experiment: as above; conditions: P. falciparum in erythrocytes, SYBR Green DNA, 72 h; series mostly up to 28.7 µM
Method in brief: as §1

[19] = system: TAB113; experiment: as above; conditions: P. falciparum in erythrocytes, SYBR Green DNA, 72 h; series mostly up to 28.7 µM
Method in brief: as §1

[20] = system: W2; experiment: as above; conditions: P. falciparum in erythrocytes, SYBR Green DNA, 72 h; series mostly up to 28.7 µM
Method in brief: as §1

With `Nc1ccc(N)c([N+](=O)[O-])c1` the activation [1] was -0.975% and -0.0594%, the Potency [2] was 29800 nM (active) and the Potency [3] was 29800 nM (active). The activation [4] was 3.75%, the max response [5] was -19.5% and -28.1% and the max response [6] was -1.33% and -23.7%.

In the case of `O=C(CC1NCCC[C@H]1O)Cn1cnc2cc(Br)c(Cl)cc2c1=O` (stereo not given in full), the Potency [7] is reported as 2000 nM (active), the Potency [8] is reported as 4470 nM (active) and the Potency [9] is reported as 2820 nM (active). The Potency [10] was 3380 nM (active), the Potency [11] was 3380 nM (active) and the Potency [12] was 2240 nM (active). For the same compound, the Potency [13] was 2690 nM (active), the Potency [14] was 2820 nM (active) and the Potency [15] was 3010 nM (active). For the same compound, the Potency [16] was 3380 nM (active), the Potency [17] was 1900 nM (active) and the Potency [18] was 1780 nM (active). The Potency [19] was 2240 nM (active) and the Potency [20] was 675 nM (active).
